Source: the supplement of paper PMC8253809

Columns and labels:
Assay in all cases: growth inhibition (% activity, log2 RLU normalised to DMSO / staurosporine); higher = more growth inhibition
Settings in all cases: 33 µM
[1] = system: DIPGX29 (H3.3 K27M diffuse intrinsic pontine glioma line)
Method in brief: (§1)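 Cells (pHGG lines and H9-derived neural stem cells) were plated on Geltrex-coated 384-well plates and exposed to approved drugs at a single final concentration of about 33 μM, in triplicate, for 7 days at 37 °C, 5% CO2. Log2-transformed CellTiter-Glo luminescence was normalised per plate to % activity between solvent and positive control wells, and the growth-inhibition value is the median over replicates.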

[2] = system: DIPGX37 (H3.3 K27M diffuse intrinsic pontine glioma line)
Method in brief: as §1

[3] = system: DIPGX7 (H3.3 K27M diffuse intrinsic pontine glioma line)
Method in brief: as §1

[4] = system: DIPGX9 (diffuse intrinsic pontine glioma line)
Method in brief: as §1

[5] = system: HGGX39 (paediatric high-grade glioma line)
Method in brief: as §1

[6] = system: HGGX6 (H3.3 G34R paediatric high-grade glioma line)
Method in brief: as §1

[7] = system: HNSC
Method in brief: as §1

[8] = system: SUDIPGIV (diffuse intrinsic pontine glioma line)
Method in brief: as §1

[9] = system: SUDIPGVI (diffuse intrinsic pontine glioma line)
Method in brief: as §1

[10] = system: SUDIPGXIII (diffuse intrinsic pontine glioma line)
Method in brief: as §1

SMILES | growth inhibition [1] [%] | growth inhibition [2] [%] | growth inhibition [3] [%] | growth inhibition [4] [%] | growth inhibition [5] [%] | growth inhibition [6] [%] | growth inhibition [7] [%] | growth inhibition [8] [%] | growth inhibition [9] [%] | growth inhibition [10] [%]
Cc1cccc(C)c1NC(=O)CN1CCCC1=O | -3.64 | -1.99 | -0.96 | -1.24 | -0.565 | -3.14 | 6.05 | -2.89 | -1.55 | -1.38
CN(C)C(=O)Oc1ccc[n+](C)c1 | 0.471 | -1.26 | -0.161 | 0.978 | 0.907 | 0.761 | -1.64 | 0.973 | 1.15 | -0.0947
O=C(O[C@H]1C[N+]2(CCCOc3ccccc3)CCC1CC2)C(O)(c1cccs1)c1cccs1 | -1.76 | -1.33 | -0.665 | -1.04 | -0.0721 | -0.623 | 3.39 | -1.77 | -5.53 | 0.0508
c1ccc2c(c1)sc1ccccc12 | -2.47 | -0.0217 | -2.61 | -1.01 | -2.68 | -1.23 | -4.08 | -1.98 | -1.87 | 1.54
C[C@]12CC[C@H]3[C@@H](CC[C@@]45O[C@@H]4C(O)=C(C#N)C[C@]35C)[C@@H]1CC[C@@H]2O | 0.975 | -2.98 | 3.34 | -0.94 | 3.74 | 0.2 | -3.23 | -0.766 | -0.488 | -1.34
CC(NC(C)(C)C)C(=O)c1cccc(Cl)c1 (stereo not drawn) | -0.525 | -0.598 | -1.27 | 0.229 | 1.55 | 0.445 | -1.56 | 0.0304 | -0.145 | 0.264
Nc1nc(N)nc(NC2CC2)n1 | 0.786 | 3.68 | 1.03 | 0.525 | 0.614 | -0.225 | 1.21 | 1.07 | 2.19 | 0.454
Cc1cc(O)ccc1Cl | -0.668 | 0.714 | 0.716 | -0.222 | 0.78 | 0.216 | -2.46 | -0.746 | 0.283 | 0.848
CN(C)C1C(=O)C(C(N)=O)=C(O)C2(O)C(=O)C3=C(O)c4c(O)cccc4C(C)(O)C3CC12 (stereo not drawn) | -1.53 | -2.75 | 0.404 | -0.553 | 1.88 | -0.661 | -1.6 | 2.83 | -2.69 | -1.63
Cc1cccc(Cc2c[nH]cn2)c1C | 1.63 | 3.84 | 4.17 | 3.18 | 5.48 | 2.59 | 4.93 | 6.05 | 6.15 | 0.33
C[N+]1(C)CCCC(OC(=O)C(O)(c2ccccc2)c2ccccc2)C1 (stereo not drawn) | -0.577 | 0.259 | -0.262 | 0.527 | -0.329 | -1.01 | 20.4 | -0.578 | -2.44 | -1.44
C=CC[C@]1(O)CC[C@H]2[C@@H]3CCC4=CC(=O)CCC4=C3C=C[C@@]21C | 1.35 | 1.67 | -0.403 | 1.01 | 1.7 | 1.91 | 2.23 | 1.08 | 1.88 | 2.31
CN1C(=O)COc2c(C(=O)NC3CN4CCC3CC4)cc(Cl)cc21 (stereo not drawn) | 2.11 | 3.22 | 1.36 | 3.07 | 2.32 | 3.19 | 0.849 | -0.021 | 3.53 | 1.12
Cc1cccc(C)c1NC1=NCCCS1 | -3.36 | -1.28 | -0.135 | -0.817 | -0.494 | 0.819 | -4.34 | 2.42 | -4.55 | 0.0734
CN(C)[C@@H]1C(=O)C(C(N)=O)=C(O)[C@@]2(O)C(=O)C3=C(O)c4c(O)ccc(Cl)c4[C@@](C)(O)[C@H]3C[C@@H]12 | 3.18 | 4.29 | 3.71 | 3.16 | 4.59 | 3.5 | 2.92 | 2.12 | 3.1 | -1.15
Cc1cc(C(C#N)c2ccc(Cl)cc2)c(Cl)cc1NC(=O)c1cc(I)cc(I)c1O (stereo not drawn) | -4.52 | -1.84 | -0.384 | -2.01 | -0.728 | -4.74 | 4.96 | -0.00583 | -3.36 | 3.29
C[C@@H]1O[C@@H](O[C@H]2C[C@@H](O)[C@]3(CO)[C@H]4[C@H](O)C[C@]5(C)[C@@H](C6=CC(=O)OC6)CC[C@]5(O)[C@@H]4CC[C@]3(O)C2)[C@H](O)[C@H](O)[C@H]1O | 41.5 | 21.1 | 60.7 | 26.1 | 54.5 | 51.4 | 59.4 | 60.1 | 37.7 | 45.3
O=P1(NCCCl)OCCCN1CCCl (stereo not drawn) | -2.21 | -0.766 | 5.61 | 0.389 | 3.87 | -0.383 | -5.21 | -2.15 | -7.65 | -1.43
CN1[C@@H]2C[C@@H](OC(=O)[C@H](CO)c3ccccc3)C[C@H]1[C@@H]1O[C@@H]12 | -4.79 | -2 | -0.341 | -2.82 | -2.31 | -3.37 | 23.8 | -3.93 | -9.6 | 0.487
CC(=O)OC1CN2CCC1CC2 (stereo not drawn) | -0.533 | 1.16 | 0.391 | 1.28 | 1.15 | -1.32 | 2.31 | -0.883 | 1.26 | 0.846
CC(O)(CS(=O)(=O)c1ccc(F)cc1)C(=O)Nc1ccc(C#N)c(C(F)(F)F)c1 (stereo not drawn) | 0.345 | -1.44 | 1.23 | 0.462 | 1.55 | 0.395 | -0.177 | -0.994 | 2.38 | 1.16

SMILES | growth inhibition [1] [%] | growth inhibition [2] [%] | growth inhibition [3] [%] | growth inhibition [4] [%] | growth inhibition [5] [%] | growth inhibition [6] [%] | growth inhibition [7] [%] | growth inhibition [8] [%] | growth inhibition [9] [%] | growth inhibition [10] [%]
NCCc1c[nH]c2ccc(O)cc12 | -2.73 | 0.315 | -2.87 | -2.24 | -2.22 | -1.35 | -4.26 | 0.704 | -3.47 | 0.646
C=CCN.ClCC1CO1 (stereo not drawn) | 0.23 | -1.75 | 1.62 | 1.51 | 2.03 | -0.039 | 0.544 | 0.558 | 1.49 | 0.672
OC(c1ccccc1)(c1ccccc1)C1CCNCC1 | 0.581 | -0.7 | -0.982 | -0.0248 | -0.475 | 0.616 | -1.42 | -1.01 | 0.144 | 1.52
O=C1CC[C@@]2(O)[C@H]3Cc4ccc(O)c5c4[C@@]2(CCN3CC2CC2)[C@H]1O5 | 1.67 | 1.95 | 2.36 | 2.58 | 3.26 | 2.55 | 3.56 | 1.52 | 3.67 | -0.861
CC(=O)O[C@H]1C[C@@H]2CC[C@@H]3[C@H](CC[C@@]4(C)[C@H]3C[C@H]([N+]3(C)CCCCC3)[C@@H]4OC(C)=O)[C@@]2(C)C[C@@H]1[N+]1(C)CCCCC1 | -1.09 | 0.743 | -0.188 | 0.99 | -0.431 | 1.2 | -0.41 | -0.385 | 0.196 | –
CC(=O)Nc1cc([As](=O)(O)O)ccc1O | -0.747 | 1.33 | -1.33 | -0.567 | 0.328 | 0.00658 | -0.382 | -1.04 | 0.903 | 1.03
C[C@]12CC[C@H](O)CC1=CC[C@@H]1[C@@H]2CC[C@]2(C)C(=O)CC[C@@H]12 | 2.61 | 1.45 | 2.22 | 1.17 | 3.44 | 4 | 3.63 | 2.37 | 3.47 | 1.67
O=C(O)c1nn(Cc2ccc(Cl)cc2Cl)c2ccccc12 | 1.18 | 2.18 | 1.47 | -0.0993 | 1.2 | -0.667 | 30.5 | 3.06 | -3.75 | -0.117
CCC(COC(=O)c1cc(OC)c(OC)c(OC)c1)(c1ccccc1)N(C)C (stereo not drawn) | 7.04 | -5.85 | 26.9 | 2.8 | 7.48 | 5.32 | 52.1 | 23.2 | -0.409 | -13.6
COc1ccc(OC)c(C(O)C(C)N)c1 (stereo not drawn) | 0.864 | 2.94 | -0.264 | 0.24 | 3.05 | 1.53 | 1.54 | 0.0544 | 3.12 | -0.103
C=C(C)[C@@H]1[C@H]2OC(=O)[C@@H]1[C@]1(O)C[C@H]3O[C@]34C(=O)O[C@H]2[C@]14C | -0.435 | 1.09 | -0.608 | 0.386 | 1.14 | 0.986 | -1.08 | -0.711 | 2.74 | 0.384
Cn1c(CCCC(=O)O)nc2cc(N(CCCl)CCCl)ccc21 | 3.01 | 2.76 | 2.34 | 11.2 | 4.99 | 3.4 | 48.6 | -0.00689 | 1.43 | -0.487
C#C[C@]1(O)CC[C@H]2[C@@H]3CCC4=CC(=O)CC[C@]4(C)[C@H]3CC[C@@]21C | 0.66 | 2.06 | 2.92 | 3.05 | 1.6 | 0.344 | 5.86 | 0.623 | 2.6 | 0.296
O=P1(N(CCCl)CCCl)NCCCO1 (stereo not drawn) | -1.28 | -0.973 | -2.34 | -0.609 | -1.32 | -0.517 | -1.67 | -2.17 | -1.97 | -0.0596
CNC1CC(N)C(O)C(OC2OC(CO)C(O)C3OC4(OC(C(N)CO)C(O)C(O)C4O)OC23)C1O (stereo not drawn) | 4.68 | 1.71 | 0.134 | 3.12 | -0.261 | 1.68 | 1.11 | 3.64 | 1.16 | -0.132
CN1C2CC(O)CC1C1OC12 (stereo not drawn) | -2.42 | -0.452 | -1.33 | 0.803 | -1.67 | -0.472 | -2.89 | -1.37 | -0.226 | –
CC(C)c1c(CN(C)C(C)Cc2ccccc2)n(C)n(-c2ccccc2)c1=O (stereo not drawn) | 2.25 | 0.985 | 2.59 | -0.334 | -0.152 | -0.564 | 48.4 | 1.4 | -1.33 | 2.29
NCC(CC(=O)O)c1ccc(Cl)cc1 (stereo not drawn) | 1.57 | -2.95 | 2.49 | 1.01 | 0.323 | -0.203 | 33.3 | 2.9 | -4.01 | 0.136
CCN(C)C(=O)Oc1cccc([C@H](C)N(C)C)c1 | -0.955 | -0.495 | 1.09 | 0.618 | 1.41 | 0.109 | 4.36 | -1.75 | -2.42 | -0.000881
CC[C@@H](C(N)=O)N1CCCC1=O | 1.34 | -1.57 | 0.427 | -0.877 | -1.17 | -3.23 | -0.905 | -1.25 | -0.784 | 0.999
